The values below come from PubChem BioAssay (Tox21).

Assay [1] in a line: qHTS assay to identify small molecule agonists of H2AX - cell viability counter screen (AID 1224847; calls by dose curve; note: nearly all actives have a fitted effect of over 30% in size; note: potency is the fitted concentration of half-maximal effect;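 for activity change, negative = cytotoxicity: wild-type CHO-K1 cells; top concentration of the series differs between compounds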). The gist of the method: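 After overnight plating of 1000 CHO-K1 cells per well, a 15-concentration compound series was applied for 3 hr at 37C. Luminescence from CellTiter-Glo, read following 30 min at room temperature, reflected cell viability.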
Background: In qHTS, concentration-response curves come from the screen itself.

Assay [2] can be described thus: qHTS assay to identify small molecule antagonists of the estrogen related receptor (ERR) signaling pathway from Tox21 library (AID 1224848). Note: nearly all actives have a fitted effect of over 50% in size. Note: potency is the fitted concentration of half-maximal effect. The gist of the method: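 Compounds dissolved in DMSO are pin-transferred onto ERR reporter cells (2,000 per well) that have settled for 6 h at 37 C. Plates then incubate 18 h at 37 C before ONE-Glo luciferase reagent and a luminescence read 30 min later.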

Assay [3] is described as follows: qHTS assay to identify small molecule agonists of the estrogen related receptor (ERR) signaling pathway from Tox21 library (AID 1224849; calls by dose curve; note: nearly all actives have a fitted effect of over 15% in size). As to conditions: ERR reporter cell line, ONE-Glo luciferase, 18 h; at 92.4 µM (top of the series) unless noted. The gist of the method: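 Luminescent agonist read-out (One-Glo, 30-minute room-temperature incubation) following 18-hour compound treatment at 37 C of the ERR cell line, which had been plated 6 hours before dosing.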

Assay [4] can be described thus: qHTS RealTime-Glo MT Cell Viability Assay in HepG2 cells - 24 hour (AID 1224867). Note: nearly all actives have a fitted effect of over 50% in size. Note: potency is the fitted concentration of half-maximal effect. The method, boiled down: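 Cell number in HepG2 cultures estimated from NanoLuc luminescence generated by metabolic reduction of a prosubstrate by living cells. The homogeneous, nonlytic format allowed repeated reads at 0, 8, 16, 24, 32 and 40 h of compound exposure.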
Assay [5] is described as follows: qHTS RealTime-Glo MT Cell Viability Assay in HEK293 cells - 32 hour (AID 1224868). For activity change, negative = cytotoxic: top concentration of the series differs between compounds. Note: nearly all actives have a fitted effect of over 50% in size. Note: potency is the fitted concentration of half-maximal effect. The method, boiled down:
(§1)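 Homogeneous bioluminescent viability format in HEK293 cells (600 cells/well). Following 5 h at 37 C/5% CO2, 23 nL compound was pintooled; the signal was measured repeatedly during 40 h incubation.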

Assay [6] is described as follows: A CellTox Green Cytotoxicity Assay to monitor cytotoxicity in HEK293 cells - 0 hour (AID 1224869). Note: nearly all actives have a fitted effect of over 50% in size. Note: potency is the fitted concentration of half-maximal effect. The method, boiled down:
(§2)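 Fluorescence from a DNA-binding dye excluded by viable cells was measured repeatedly in the same HEK293 wells (600 cells/well) during continuous compound exposure at 37 C. Each assay gives one read point: 0, 8, 16, 24, 32 or 40 h.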

Assay [7] can be described thus: qHTS RealTime-Glo MT Cell Viability Assay in HepG2 cells - 40 hour (AID 1224870). Note: nearly all actives have a fitted effect of over 50% in size. Note: potency is the fitted concentration of half-maximal effect. The method, boiled down:
(§3)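 HepG2 cells (600/well) mixed with RealTime-Glo MT reagent, settled 5 h at 37 C/5% CO2 before compound addition. Nonlytic NanoLuc luminescence from viable-cell prosubstrate reduction read repeatedly during 40 h treatment at 37 C.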

The nature of assay [8]: A CellTox Green Cytotoxicity Assay to monitor cytotoxicity in HEK293 cells - 40 hour (AID 1224871). Note: nearly all actives have a fitted effect of over 45% in size. Note: potency is the fitted concentration of half-maximal effect. The method, boiled down:
as §2

Assay [9] in a line: qHTS RealTime-Glo MT Cell Viability Assay in HEK293 cells - 16 hour (AID 1224872). For activity change, negative = cytotoxicity: top concentration of the series differs between compounds. Note: nearly all actives have a fitted effect of over 50% in size. Note: potency is the fitted concentration of half-maximal effect. The gist of the method: as §1
Assay [10] is described as follows: qHTS RealTime-Glo MT Cell Viability Assay in HepG2 cells - 8 hour (AID 1224873). Note: nearly all actives have a fitted effect of over 55% in size. Note: potency is the fitted concentration of half-maximal effect. The method, boiled down: as §3

Unmarked numbers belong to inactive results. Inconclusive results are not listed. Calls of active or inactive are those of the source. Unless noted, calls come from the whole dose curve; as a rule, active = well fitted curve in the direction sought with a large enough effect in the repeat runs; inconclusive = weak or mixed curves; inactive = no such curve, though single readings can be large; an effect the other way counts as inactive or inconclusive.
% is set by controls: 0 for no effect and ±100 for the full control effect.

Take `CN[C@H]1CC[C@@H](c2ccc(Cl)c(Cl)c2)c2ccc(S(N)(=O)=O)cc21`: the Potency in assay [1] is 113 µM (active); in [2], 61.1 µM (active); in assay [4], 24.5 µM (active); in assay [5], 19.5 µM (active); in assay [7], 21.9 µM (active); in assay [8] it was 27.5 µM (active). The Potency in [9] was 24.5 µM (active); in assay [10], 49 µM (active). Further, the activity change, positive = activation in [3] is -79%. Further, the Potency result in assay [6] is “inactive”.
Take `COc1ccc(OC)c(N=Nc2c(O)ccc3ccccc23)c1`: the Potency in [1] was 40.1 µM (active). The Potency entry in assay [2], in [4], in [6], in assay [7] and in [8] was “inactive” throughout. For the same compound, in assay [3], the activity change, positive = activation is -14.1%.
In the case of `CS(=O)(=O)c1ccc([C@@H](CC2CCCC2)C(=O)Nc2cnccn2)cc1Cl`, the Potency in assay [1] was 101 µM (active).
As to `O=S(=O)(c1ccc(OCc2ccccc2)cc1)c1ccccc1O`, the Potency is 45 µM (active) in assay [1] and 19.3 µM (active) in assay [2]. In addition, the activity change, positive = activation in [3] is -29%. The Potency result in [4], in [6], in assay [7] and in assay [10] was “inactive” throughout.
As for `CCCOC(=O)c1ccc(O)cc1`, the Potency entry in [1], in assay [2], in assay [4], in assay [6], in assay [7] and in assay [8] was “inactive” each time. For the same compound, in assay [10], the Potency entry is “inactive”. Besides, the activity change, positive = activation in [3] was 17.7% (active). Also, the Potency in [9] was 49 µM (active).
On to `Cn1ccnc1`, for which the Potency result in assay [1], in assay [2], in assay [4], in assay [5], in assay [6] and in [7] was “inactive” throughout. Besides, the Potency result in assay [8], in assay [9] and in assay [10] was “inactive” each time. The activity change, positive = activation in [3] was 1.09%.
On to `C=Cc1ccncc1`, for which the Potency entry in [1], in assay [2], in assay [4], in assay [5], in assay [6] and in [7] was “inactive” throughout. In addition, the Potency entry in assay [9] and in assay [10] was “inactive” in each case. In addition, the activity change, positive = activation in [3] is 4.99%.
On to `CCCCCCCCOC(=O)c1cc(O)c(O)c(O)c1`, for which the Potency in assay [1] is 89.8 µM (active); in assay [2], 3.44 µM (active); in [4], 19.5 µM (active); in assay [5] it was 11 µM (active); in assay [9] it was 6.92 µM (active); in [10], 17.4 µM (active). Further, the activity change, positive = activation in [3] was -45.2%. For the same compound, the Potency entry in [6] was “inactive”.
As to `CC1(C)[C@H]2CC[C@]1(C)C(=O)C2`, the Potency result in assay [1], in assay [2], in assay [4], in [5], in assay [6] and in assay [7] was “inactive” each time. For the same compound, the Potency result in assay [8], in assay [9] and in assay [10] was “inactive” each time. In addition, the activity change, positive = activation in assay [3] was 6.28%.
Turning to `Cc1cccc2c1ccc1ccccc12`, the Potency entry in assay [1], in assay [4], in assay [5], in assay [6], in [7] and in assay [8] was “inactive” in each case. Further, the Potency result in assay [9] and in [10] was “inactive” in each case. In addition, in [2], the Potency was 24.3 µM (active). Besides, in assay [3], the activity change, positive = activation was -38.7%.
Consider `Clc1ccc2c(Cl)ccnc2c1`, for which the Potency entry in assay [1], in assay [2], in assay [4], in assay [5], in assay [6] and in assay [7] was “inactive” each time. Also, the Potency entry in assay [9] and in [10] was “inactive” throughout. The activity change, positive = activation in assay [3] was 1.29%.
`C1CCSC1`: the Potency entry in assay [1], in assay [2], in assay [4], in assay [6], in [7] and in [8] was “inactive” each time. Further, the Potency entry in assay [10] was “inactive”. Also, the activity change, positive = activation in [3] was 0.687%.
With `C/C=C/C(=O)C1=C(C)C=CCC1(C)C`, the Potency result in [1], in [2], in assay [4], in assay [5], in assay [6] and in [7] was “inactive” each time. Further, the Potency result in [8], in assay [9] and in [10] was “inactive” throughout. Also, in assay [3], the activity change, positive = activation is -1.28%.
For the compound `O=C(O)C[C@H](O)C[C@H](O)/C=C/c1c(C2CC2)nc2ccccc2c1-c1ccc(F)cc1`, the activity change, negative = cytotoxicity in assay [1] is -0.332% [at 31.6 µM]; in [4], -20.3% [at 15.8 µM]; in assay [9] it was 7.11% [at 15.8 µM]. For the same compound, the activity, negative = inhibition in assay [2] is 60.7% [at 19 µM]. Further, the activity change, positive = activation in assay [3] was 31.2% [at 19 µM] (active). For the same compound, the activity change, negative = cytotoxic in assay [5] was -6.08% [at 15.8 µM]; in assay [7], -27.7% [at 15.8 µM]. For the same compound, the cytotoxicity in [6] is -2.87% [at 15.8 µM]. In assay [8], the cytotoxicity increase is 1.42% [at 15.8 µM]. For the same compound, the viability change, negative = cytotoxic in assay [10] is 4.17% [at 15.8 µM].
Consider `O=C1OC2(c3ccccc31)c1ccc(O)c(Br)c1Oc1c2ccc(O)c1Br`, for which the Potency result in assay [1], in [2], in assay [4], in [5] and in assay [7] was “inactive” throughout. Besides, in assay [6], the Potency was 6.16 µM (active).
Turning to `CN(C[C@@H](CC[N+]12CCC(C3CCCCC3)(CC1)CC2)c1ccc(Cl)c(Cl)c1)C(=O)c1cc(C(F)(F)F)cc(C(F)(F)F)c1`, the Potency in assay [1] is 50.5 µM (active); in assay [2], 27.3 µM (active); in [4] it was 21.9 µM (active); in assay [5], 2.19 µM (active); in assay [7] it was 21.9 µM (active); in assay [8], 27.5 µM (active). Moreover, the results for the Potency in assay [9] and in assay [10] were 3.09 µM (active) and 24.5 µM (active), respectively. For the same compound, in assay [3], the activity change, positive = activation is -78.4%. In assay [6], the Potency entry was “inactive”.
As to `Cc1cc(Br)ccc1NC(=O)CCl`, the Potency result in [1] and in [6] was “inactive” throughout. The Potency is 15.4 µM (active) in [2]; 24.5 µM (active) in assay [5]; 43.6 µM (active) in assay [7]; 30.9 µM (active) in assay [8]; 38.9 µM (active) in [9].
With `CC(c1cc(C(C)(C)C)cc(C(C)(C)C)c1O)c1cc(C(C)(C)C)cc(C(C)(C)C)c1O`, the Potency result in assay [1], in assay [4], in [6], in assay [7] and in assay [10] was “inactive” in each case. Further, the activity change, positive = activation in assay [3] was -15.4%.
`S=C1NC=NC2N=CNC12` (configuration not stated): the Potency in assay [1] was 3.19 µM (active); in assay [2], 19.3 µM (active); in assay [5], 21.9 µM (active). Besides, the Potency entry in [4], in assay [6], in [7] and in assay [10] was “inactive” in each case.
As for `CSc1ccc(O)cc1C`, the Potency result in [1], in assay [2], in assay [4], in assay [6], in assay [7] and in [8] was “inactive” each time. Also, the Potency result in assay [9] and in assay [10] was “inactive” throughout.
Consider `CCCCCCCCSCc1cc(C)c(O)c(CSCCCCCCCC)c1`, for which the Potency entry in assay [1], in assay [2], in [4], in assay [5], in assay [6] and in assay [7] was “inactive” each time. Besides, the Potency entry in [10] was “inactive”.
As to `CC/C=C(\C)C=O`, the Potency entry in assay [1], in [2], in assay [4], in assay [5], in [6] and in assay [7] was “inactive” throughout. The Potency entry in assay [8], in assay [9] and in assay [10] was “inactive” each time.
For the compound `CCCCCCCCCCCCCCCCC(C(=O)O)C(O)(CC(=O)O)C(=O)O` (configuration not stated), the Potency result in assay [1], in assay [2], in assay [4], in assay [5], in assay [6] and in assay [7] was “inactive” throughout. Further, the Potency result in assay [9] and in [10] was “inactive” in each case.
Take `Clc1nc(C(Cl)(Cl)Cl)c(Cl)c(Cl)c1Cl`: the Potency result in assay [1], in [5], in assay [6] and in assay [10] was “inactive” throughout. The activity change, positive = activation in assay [3] is -54%. Further, in [7], the Potency is 54.9 µM (active).
